The values below come from PubChem BioAssay (EPA / NIEHS).

Test [1] concerns the target Paired box protein Pax-6 (Homo sapiens) (UniProt P26367). The test is described as follows: ATG_Pax6_CIS: Attagene CIS-FACTORIAL HepG2 Assay for human Paired Box 6 (PAX6) (AID 2282956). As to conditions: HepG2 CIS-FACTORIAL PAX6 reporter transcription, RNA readout; actives raise or lower the signal. In short, it runs like this:
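Multiplexed cis-reporter HepG2 system; 24 h treatment; reporter mRNA read by RT-PCR/CE fluorescence; bidirectional fit vs DMSO.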

Test [2] in a line: ATG_PXRE_CIS: Attagene CIS-FACTORIAL HepG2 Assay for human Pregnane X Receptor Element (PXRE) (AID 2282957). As to conditions: HepG2 Attagene CIS-FACTORIAL PXRE reporter, mRNA; actives raise or lower the signal. In short, it runs like this:
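HepG2 cells transiently transfected with cis-regulated multiple reporter transcription units; endogenous factor activity measured as reporter mRNA 24 h after dosing. RT-PCR, fluorescent primer extension, HpaI digestion, capillary electrophoresis; bidirectional fit versus DMSO baseline.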

Test [3] in a line: ATG_PPRE_CIS: Attagene CIS-FACTORIAL HepG2 Assay for human Peroxisome Proliferator-activated Response Element (PPRE) (AID 2282958). The note with it: HepG2 PPRE cis-element reporter, Attagene transcription factor profiling; actives raise or lower the signal. In short, it runs like this: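 After human HepG2 hepatoma cells were transiently transfected with cis-promoter reporter constructs, they were exposed to test chemicals for 24 hours. Reporter RNA was then reverse-transcribed, PCR-amplified, FAM-labeled, HpaI-digested and quantified by capillary electrophoresis.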

The nature of test [4]: ATG_RORE_CIS: Attagene CIS-FACTORIAL HepG2 Assay for human RAR-related Orphan Receptor Element (RORE) (AID 2282959). As to conditions: HepG2 Attagene cis-factorial RORE reporter, mRNA; actives raise or lower the signal. In short, it runs like this:
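Measured here: transcript induction of a cis-regulated reporter in HepG2 cells transiently transfected via FuGene 6. After 24 h, RNA was processed by RT-PCR and fluorescent capillary electrophoresis; DMSO defined baseline activity.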

Test [5] is described as follows: ATG_Sox_CIS: Attagene CIS-FACTORIAL HepG2 Assay for human SRY-box transcription factor (SOX) (AID 2282960). As to conditions: HepG2 Attagene cis-factorial SOX reporter, mRNA; actives raise or lower the signal. Summed up:
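Using transiently transfected HepG2 cells, reporter transcription driven by cis elements was assessed 24 h after dosing. Signal was fluorescence of capillary-separated RT-PCR products, with DMSO defining baseline activity.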

Test [6] deals with Transcription factor Sp1 (Homo sapiens) (UniProt P08047). The test is described as follows: ATG_Sp1_CIS: Attagene CIS-FACTORIAL HepG2 Assay for human Specificity Protein 1 (Sp1) (AID 2282961). The note with it: HepG2 Sp1 cis-reporter transcription, actives raise or lower the signal. In short, it runs like this: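 After transient transfection of HepG2 cells with cis-promoter reporter units and 24 h chemical treatment, reporter transcripts were quantified by RT-PCR and capillary electrophoresis fluorescence. Gain- and loss-of-signal fitted against DMSO.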

A short description of test [7]: ATG_SREBP_CIS: Attagene CIS-FACTORIAL HepG2 Assay for human Sterol Regulatory Element Binding (SREBP) (AID 2282962). As to conditions: HepG2 Attagene cis-factorial SREBP reporter, mRNA; actives raise or lower the signal. Summed up:
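mRNA induction of transfected cis-promoter reporters in HepG2 cells, 24 h post-dose. Detection: RT-PCR with 6-FAM-labelled products, HpaI digest, capillary electrophoresis. DMSO served as negative control and baseline.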

Test [8] addresses Signal transducer and activator of transcription 3 (Homo sapiens) (UniProt P40763). As to the kind of experiment: ATG_STAT3_CIS: Attagene CIS-FACTORIAL HepG2 Assay for human Signal Transducer and Activator of Transcription 3 (STAT3) (AID 2282963). The note with it: HepG2, Attagene cis-factorial STAT3 reporter transcription; actives raise or lower the signal. In short, it runs like this: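 Values derive from bidirectional fits relative to DMSO of reporter mRNA levels, measured by RT-PCR with capillary electrophoresis, in HepG2 cells carrying transiently transfected cis-regulated reporter units and exposed 24 h.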

Test [9] can be described thus: ATG_TCF_b_cat_CIS: Attagene CIS-FACTORIAL HepG2 Assay for human T-Cell-Factor with beta-catenin (TCF/b-cat) (AID 2282965). As to conditions: HepG2 TCF/beta-catenin cis-reporter transcription, actives raise or lower the signal. Summed up: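 HepG2, transient MRTU transfection, cis-element-driven reporters (endogenous TFs). 24 h compound exposure. Readout: reporter mRNA by RT-PCR + 6-FAM primer extension, HpaI digest, capillary electrophoresis. Gain/loss fit vs DMSO baseline.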

Test [10] can be described thus: ATG_TAL_CIS: Attagene CIS-FACTORIAL HepG2 Assay for human TAL Basal Promoter (AID 2282966).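 Further: background control endpoint measuring basal TAL promoter reporter mRNA not a specific factor.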 The note with it: HepG2 Attagene cis-factorial TAL promoter reporter; actives raise or lower the signal. In short, it runs like this: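 HepG2 cells were transiently transfected with promoter-driven multiplexed reporter units and dosed for 24 h. Reporter mRNA was measured by RT-PCR with capillary electrophoresis fluorescence; bidirectional fits used DMSO as baseline, serving as a background control.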

Test [11] can be described thus: ATG_TGFb_CIS: Attagene CIS-FACTORIAL HepG2 Assay for human Transforming Growth Factor (TGF) (AID 2282967). The note with it: HepG2 Attagene CIS TGFb reporter, mRNA transcription; actives raise or lower the signal. In short, it runs like this: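 Liver HepG2 line, cis-factorial reporter panel, 24 h dosing. Quantitation: RT-PCR products labeled with 6-FAM, cut with HpaI, resolved by capillary electrophoresis; DMSO-referenced bidirectional analysis.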

Test [12] has as its target Nuclear receptor subfamily 1 group I member 3 (Homo sapiens) (UniProt Q14994). As to the kind of experiment: ATG_CAR_TRANS: Attagene TRANS-FACTORIAL HepG2 Assay for human Constitutive Androstane Receptor (CAR) (AID 2282969; active means hit-call score of the fitted dose curve at least 0.9, where 1 is the maximum;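 further: activators raise reporter mRNA above DMSO so AC50 marks induction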). The note with it: HepG2 Attagene TRANS-FACTORIAL CAR reporter. In short, it runs like this: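 HepG2 cells transiently transfected with GAL4-UAS reporter units; TRANS format reads activity of exogenous chimeric NR-Gal4 protein. After 24 h dosing, reporter mRNA quantified by RT-PCR, 6-FAM labelling and capillary electrophoresis; gain of signal fitted against DMSO.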

The target in test [13] is Estrogen receptor (Homo sapiens) (UniProt P03372). As to the kind of experiment: ATG_ERa_TRANS: Attagene TRANS-FACTORIAL HepG2 Assay for human Estrogen Receptor alpha (ERa) (AID 2282970; active means hit-call score of the fitted dose curve at least 0.9, where 1 is the maximum). As to conditions: HepG2 Attagene TRANS ERa GAL4 reporter, mRNA. In short, it runs like this: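 HepG2 cells transiently transfected with multiplexed GAL4-UAS reporter units; ERa activity read via exogenous chimeric NR-Gal4 protein. After 24 hour compound exposure, reporter mRNA measured by RT-PCR with 6-FAM labelling and capillary electrophoresis; gain-of-signal fitted relative to DMSO.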

The target of test [14] is X-box-binding protein 1 (Homo sapiens) (UniProt P17861). The test is described as follows: ATG_Xbp1_CIS: Attagene CIS-FACTORIAL HepG2 Assay for human X-box Binding Protein 1 (XBP1) (AID 2282972). The note with it: HepG2 XBP1 cis-element reporter, Attagene multiplex; actives raise or lower the signal. In short, it runs like this:
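Fluorescence-labelled cDNA fragments from reporter transcripts, separated by capillary electrophoresis, give the signal. Source: HepG2 cells transfected with promoter-driven reporter units, harvested 24 h post-dose. DMSO served as reference for bidirectional curve fitting.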

Test [15] can be described thus: ATG_GAL4_TRANS: Attagene TRANS-FACTORIAL HepG2 Assay for GAL4 (Internal Marker) (AID 2282976; active means hit-call score of the fitted dose curve at least 0.9, where 1 is the maximum). The note with it: HepG2 Attagene TRANS GAL4 internal marker reporter. Summed up:
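HepG2 cells transiently transfected with multiplexed GAL4-UAS reporter constructs were dosed for 24 h. Reporter mRNA was measured by RT-PCR, 6-FAM primer extension, HpaI digestion and capillary electrophoresis, and gain of signal was fitted relative to DMSO.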

A short description of test [16]: ATG_TA_CIS: Attagene CIS-FACTORIAL HepG2 Assay for human TA Basal Promoter (AID 2282964). The note with it: HepG2 Attagene CIS-factorial TA basal promoter reporter; actives raise or lower the signal. In short, it runs like this:
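Background internal-marker endpoint from a 52-component HepG2 cis-reporter panel. Cells treated 24 h; reporter transcripts quantified via RT-PCR and CE fluorescence against DMSO baseline.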

In test [17] the target is Steroid hormone receptor ERR1 (Homo sapiens) (UniProt P11474). The test is described as follows: ATG_ERRa_TRANS: Attagene TRANS-FACTORIAL HepG2 Assay for human Estrogen-Related Receptor alpha (ERRa) (AID 2282971; active means hit-call score of the fitted dose curve at least 0.9, where 1 is the maximum). As to conditions: HepG2 Attagene TRANS reporter, ERRa transactivation. Summed up: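 HepG2 cells transiently transfected with multiplexed GAL4-UAS reporter units reading chimeric ERRa-Gal4 activity; 24 h compound exposure. Reporter mRNA measured by RT-PCR, 6-FAM labelling, HpaI digest and capillary electrophoresis; gain of signal fitted versus DMSO baseline.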

In test [18] the target is Estrogen-related receptor gamma (Homo sapiens) (UniProt P62508). As to the kind of experiment: ATG_ERRg_TRANS: Attagene TRANS-FACTORIAL HepG2 Assay for human Estrogen-Related Receptor gamma (ERRg) (AID 2282977; active means hit-call score of the fitted dose curve at least 0.9, where 1 is the maximum;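 further: hits increase reporter signal over DMSO so potencies reflect activators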). The note with it: HepG2 Attagene TRANS reporter, ERRg transactivation. Summed up:
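Transient HepG2 transfectants, 24 h compound exposure, GAL4-UAS reporter mRNA by RT-PCR/6-FAM labelling/capillary electrophoresis; positive direction vs DMSO.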

Test [19] is described as follows: ATG_VDRE_CIS: Attagene CIS-FACTORIAL HepG2 Assay for human Vitamin D Receptor Element (VDRE) (AID 2282968). As to conditions: HepG2 VDRE cis-reporter transcription, actives raise or lower the signal. In short, it runs like this:
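Cell-based multiplexed reporter format in human liver HepG2 cells, 24 h post-dose. Fluorescence from capillary electrophoresis of reporter cDNA gives the signal, with DMSO as negative control and baseline.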

Test [20] in a line: ATG_M_19_TRANS: Attagene TRANS-FACTORIAL HepG2 Assay for M19 Transcription Factor (Internal Marker) (AID 2282974; active means hit-call score of the fitted dose curve at least 0.9, where 1 is the maximum). The note with it: HepG2 Attagene TRANS-FACTORIAL M19 internal marker reporter. Summed up: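 Gain-of-signal in reporter mRNA, relative to DMSO, was scored from capillary electrophoresis fluorescence. HepG2 cells carried transiently transfected multiple reporter transcription units and were incubated with test chemicals for 24 h.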

Records with an inconclusive call do not appear. Calls of active or inactive are those of the source. How the source made its calls, unless noted: active means hit-call score of the fitted dose curve at least 0.9, where 1 is the maximum; inactive means score below 0.9.

Chain of X-box-binding protein 1 (Homo sapiens) (P17861 whole entry, looked up, the tested form may be a part): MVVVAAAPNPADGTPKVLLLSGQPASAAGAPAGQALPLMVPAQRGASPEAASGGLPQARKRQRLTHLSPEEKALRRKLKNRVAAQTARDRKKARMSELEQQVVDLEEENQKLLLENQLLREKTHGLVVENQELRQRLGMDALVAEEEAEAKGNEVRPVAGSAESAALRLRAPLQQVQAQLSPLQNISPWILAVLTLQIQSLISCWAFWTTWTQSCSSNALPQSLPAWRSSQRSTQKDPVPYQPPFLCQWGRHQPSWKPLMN
Chain of Transcription factor Sp1 (Homo sapiens) (P08047 whole entry, looked up): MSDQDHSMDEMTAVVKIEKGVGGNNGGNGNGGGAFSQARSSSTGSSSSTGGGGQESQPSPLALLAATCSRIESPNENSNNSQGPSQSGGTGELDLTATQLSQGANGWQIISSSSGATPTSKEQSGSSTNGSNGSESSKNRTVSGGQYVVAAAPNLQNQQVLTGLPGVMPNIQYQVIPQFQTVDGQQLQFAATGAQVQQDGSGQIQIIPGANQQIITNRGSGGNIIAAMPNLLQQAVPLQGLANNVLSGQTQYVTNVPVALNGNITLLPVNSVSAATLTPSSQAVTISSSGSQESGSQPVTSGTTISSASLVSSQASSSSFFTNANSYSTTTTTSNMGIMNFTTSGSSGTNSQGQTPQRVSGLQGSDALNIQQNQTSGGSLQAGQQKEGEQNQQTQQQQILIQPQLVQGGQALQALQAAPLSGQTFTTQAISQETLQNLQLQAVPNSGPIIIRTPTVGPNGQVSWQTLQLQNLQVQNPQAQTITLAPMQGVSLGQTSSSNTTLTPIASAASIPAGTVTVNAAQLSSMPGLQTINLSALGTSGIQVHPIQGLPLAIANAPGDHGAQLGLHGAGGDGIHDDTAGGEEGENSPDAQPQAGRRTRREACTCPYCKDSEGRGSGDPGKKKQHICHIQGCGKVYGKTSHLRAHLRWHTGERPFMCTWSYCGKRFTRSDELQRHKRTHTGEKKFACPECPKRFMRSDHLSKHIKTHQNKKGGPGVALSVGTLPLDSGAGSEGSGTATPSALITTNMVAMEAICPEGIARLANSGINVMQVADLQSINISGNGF
Chain of Estrogen receptor (Homo sapiens) (P03372 whole entry, looked up, the tested form may be a part): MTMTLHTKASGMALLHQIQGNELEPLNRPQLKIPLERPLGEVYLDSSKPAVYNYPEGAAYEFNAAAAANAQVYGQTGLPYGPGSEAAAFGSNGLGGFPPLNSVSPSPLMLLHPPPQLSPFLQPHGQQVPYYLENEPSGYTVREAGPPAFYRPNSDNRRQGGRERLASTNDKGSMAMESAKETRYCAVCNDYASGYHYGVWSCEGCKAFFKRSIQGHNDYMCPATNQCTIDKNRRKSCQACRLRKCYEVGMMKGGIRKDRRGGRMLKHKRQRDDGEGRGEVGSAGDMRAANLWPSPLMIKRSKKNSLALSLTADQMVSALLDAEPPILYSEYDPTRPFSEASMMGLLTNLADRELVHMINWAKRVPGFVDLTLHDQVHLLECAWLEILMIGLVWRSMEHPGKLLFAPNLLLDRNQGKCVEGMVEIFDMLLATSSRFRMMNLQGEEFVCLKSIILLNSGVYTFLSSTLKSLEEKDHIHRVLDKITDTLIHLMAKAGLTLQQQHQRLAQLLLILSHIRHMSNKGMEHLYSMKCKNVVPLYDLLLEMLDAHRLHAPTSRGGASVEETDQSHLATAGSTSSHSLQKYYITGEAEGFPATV
Chain of Signal transducer and activator of transcription 3 (Homo sapiens) (P40763 whole entry, looked up): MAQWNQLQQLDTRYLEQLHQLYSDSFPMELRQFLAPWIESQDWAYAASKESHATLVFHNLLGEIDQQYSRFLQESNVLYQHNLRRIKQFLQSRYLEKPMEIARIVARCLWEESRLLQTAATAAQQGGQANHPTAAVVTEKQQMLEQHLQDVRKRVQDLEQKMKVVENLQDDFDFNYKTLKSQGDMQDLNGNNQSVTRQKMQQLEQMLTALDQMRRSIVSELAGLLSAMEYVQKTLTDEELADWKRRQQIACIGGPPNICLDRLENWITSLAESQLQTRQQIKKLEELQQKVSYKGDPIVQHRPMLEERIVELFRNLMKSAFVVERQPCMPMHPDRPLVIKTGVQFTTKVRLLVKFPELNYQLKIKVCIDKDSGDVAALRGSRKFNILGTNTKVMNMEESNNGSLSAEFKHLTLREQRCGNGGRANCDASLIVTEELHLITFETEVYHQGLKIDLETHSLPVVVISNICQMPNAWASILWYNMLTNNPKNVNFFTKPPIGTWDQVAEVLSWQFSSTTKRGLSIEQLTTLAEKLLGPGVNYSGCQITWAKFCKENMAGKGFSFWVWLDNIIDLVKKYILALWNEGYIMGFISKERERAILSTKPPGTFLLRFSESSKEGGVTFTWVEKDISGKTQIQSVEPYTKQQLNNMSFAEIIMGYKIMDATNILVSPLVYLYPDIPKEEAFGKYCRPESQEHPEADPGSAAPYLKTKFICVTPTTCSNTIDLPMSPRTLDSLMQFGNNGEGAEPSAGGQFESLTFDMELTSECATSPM
Chain of Paired box protein Pax-6 (Homo sapiens) (P26367 whole entry, looked up): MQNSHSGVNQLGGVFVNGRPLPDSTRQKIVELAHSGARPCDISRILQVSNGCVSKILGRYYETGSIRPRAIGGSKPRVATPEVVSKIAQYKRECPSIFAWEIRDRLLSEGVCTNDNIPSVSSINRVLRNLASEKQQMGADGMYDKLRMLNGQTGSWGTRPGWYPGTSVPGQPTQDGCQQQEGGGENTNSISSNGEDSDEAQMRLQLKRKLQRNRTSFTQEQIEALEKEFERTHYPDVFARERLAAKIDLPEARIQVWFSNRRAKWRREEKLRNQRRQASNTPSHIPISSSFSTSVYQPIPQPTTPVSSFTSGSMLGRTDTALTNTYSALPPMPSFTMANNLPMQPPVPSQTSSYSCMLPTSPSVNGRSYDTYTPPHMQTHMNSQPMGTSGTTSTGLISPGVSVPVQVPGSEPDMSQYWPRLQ
Chain of Estrogen-related receptor gamma (Homo sapiens) (P62508 whole entry, looked up, the tested form may be a part): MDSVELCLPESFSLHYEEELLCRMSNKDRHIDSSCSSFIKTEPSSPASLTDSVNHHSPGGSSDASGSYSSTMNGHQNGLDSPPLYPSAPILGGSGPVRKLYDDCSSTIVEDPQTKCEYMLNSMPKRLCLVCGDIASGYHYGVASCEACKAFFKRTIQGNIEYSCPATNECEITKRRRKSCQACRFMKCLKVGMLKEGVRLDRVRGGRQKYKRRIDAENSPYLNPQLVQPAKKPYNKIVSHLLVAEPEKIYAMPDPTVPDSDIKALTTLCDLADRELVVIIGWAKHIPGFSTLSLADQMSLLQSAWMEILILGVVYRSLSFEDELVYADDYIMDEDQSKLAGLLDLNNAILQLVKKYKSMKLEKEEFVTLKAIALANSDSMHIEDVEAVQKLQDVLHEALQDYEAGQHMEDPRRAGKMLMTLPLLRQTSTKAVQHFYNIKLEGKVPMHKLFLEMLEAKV
Chain of Steroid hormone receptor ERR1 (Homo sapiens) (P11474 whole entry, looked up, the tested form may be a part): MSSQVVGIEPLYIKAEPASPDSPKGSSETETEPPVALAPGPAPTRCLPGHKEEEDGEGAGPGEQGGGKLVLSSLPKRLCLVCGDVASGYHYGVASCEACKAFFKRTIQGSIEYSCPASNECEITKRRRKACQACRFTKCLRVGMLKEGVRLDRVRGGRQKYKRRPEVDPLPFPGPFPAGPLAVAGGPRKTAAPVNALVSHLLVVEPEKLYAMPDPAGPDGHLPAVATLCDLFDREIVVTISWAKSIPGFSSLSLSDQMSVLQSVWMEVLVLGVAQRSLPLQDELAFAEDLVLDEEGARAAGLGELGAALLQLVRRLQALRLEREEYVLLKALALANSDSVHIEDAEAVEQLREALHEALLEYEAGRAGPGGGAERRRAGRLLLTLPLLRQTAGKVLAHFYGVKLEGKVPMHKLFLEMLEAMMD
Chain of Nuclear receptor subfamily 1 group I member 3 (Homo sapiens) (Q14994 whole entry, looked up, the tested form may be a part): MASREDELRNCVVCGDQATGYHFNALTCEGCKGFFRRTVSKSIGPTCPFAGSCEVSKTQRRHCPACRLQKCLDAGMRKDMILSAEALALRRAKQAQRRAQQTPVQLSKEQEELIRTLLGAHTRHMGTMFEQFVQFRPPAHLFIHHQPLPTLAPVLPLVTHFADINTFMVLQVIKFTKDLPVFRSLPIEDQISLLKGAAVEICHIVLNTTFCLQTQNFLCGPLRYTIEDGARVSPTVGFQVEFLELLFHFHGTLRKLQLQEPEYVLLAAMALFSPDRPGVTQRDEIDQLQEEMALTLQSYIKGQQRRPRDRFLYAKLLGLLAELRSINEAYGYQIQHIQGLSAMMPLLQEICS

As to `Cc1ccc(OC(=O)CC(C)C)cc1`, the call in test [1], in [2], in [3], in test [4], in [5] and in test [6] was inactive. The outcome in test [7], in [8], in test [9], in test [10], in [11] and in [12] was inactive. The molecule was classed as inactive in test [13], in [14] and in test [15].

As for `Nc1cccc(C(F)(F)F)c1`, the result in [1], in test [2], in test [3], in test [4], in test [5] and in [6] was inactive. In addition, the result in [7], in test [8], in test [16], in test [10], in test [11] and in test [13] was inactive. Moreover, the outcome in [17], in test [14] and in test [18] was inactive.

Turning to `O=CN1CCCCC1`, the result in test [1], in [2], in test [3], in [4], in test [5] and in [6] was inactive. The outcome in [7], in test [16], in [9], in test [11], in test [19] and in test [12] was inactive. Also, the call in test [13], in [14], in [20] and in test [15] was inactive.

For `O=c1cc[nH]c(=S)[nH]1`, the outcome in [1], in test [2], in test [3], in [4], in test [5] and in test [6] was inactive. Moreover, the result in [7], in [8], in test [9], in test [10], in test [11] and in [13] was inactive. Also, the outcome in [17], in test [14] and in test [18] was inactive.

In the case of `CCCCCCCCCCCCCCCC[n+]1ccccc1`, the call in [1], in [2], in test [4], in test [5], in test [6] and in [7] was inactive. Further, the call in [8], in [9], in [10] and in test [14] was inactive. In addition, the AC50 in test [3] was 8.82 µM (active); in test [11], 45.8 µM (active); in test [19], 3.87 µM (active).

One may read the AC50 as the midpoint of the concentration-response curve, whichever way the signal moves.
